Each structure is given as a SMILES string. Among all 2,400 compounds or so, about 580 (24%) were called active.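 How the source made its calls: active means activity change at or above the mean plus 3 SD of buffer wells without dofetilide, per plate; inactive means the rest.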 Not all results are given here.

For the experiment, the target named is Potassium voltage-gated channel subfamily KQT member 2 (Rattus norvegicus) (UniProt O88943). Briefly: rat KCNQ2 channel activation by compounds alone, confirmation, counter-screen for hERG block protector project, cell-based, CHO, FluxOR thallium flux (AID 1942).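 Further: normalized value minus buffer-control mean plus three SD of buffer wells.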 To be noted: CHO-KCNQ2 cells, FluxOR thallium flux fluorescence; at 10 µM; active compounds read high.
Sequence of Potassium voltage-gated channel subfamily KQT member 2 (Rattus norvegicus) (O88943 whole entry, looked up): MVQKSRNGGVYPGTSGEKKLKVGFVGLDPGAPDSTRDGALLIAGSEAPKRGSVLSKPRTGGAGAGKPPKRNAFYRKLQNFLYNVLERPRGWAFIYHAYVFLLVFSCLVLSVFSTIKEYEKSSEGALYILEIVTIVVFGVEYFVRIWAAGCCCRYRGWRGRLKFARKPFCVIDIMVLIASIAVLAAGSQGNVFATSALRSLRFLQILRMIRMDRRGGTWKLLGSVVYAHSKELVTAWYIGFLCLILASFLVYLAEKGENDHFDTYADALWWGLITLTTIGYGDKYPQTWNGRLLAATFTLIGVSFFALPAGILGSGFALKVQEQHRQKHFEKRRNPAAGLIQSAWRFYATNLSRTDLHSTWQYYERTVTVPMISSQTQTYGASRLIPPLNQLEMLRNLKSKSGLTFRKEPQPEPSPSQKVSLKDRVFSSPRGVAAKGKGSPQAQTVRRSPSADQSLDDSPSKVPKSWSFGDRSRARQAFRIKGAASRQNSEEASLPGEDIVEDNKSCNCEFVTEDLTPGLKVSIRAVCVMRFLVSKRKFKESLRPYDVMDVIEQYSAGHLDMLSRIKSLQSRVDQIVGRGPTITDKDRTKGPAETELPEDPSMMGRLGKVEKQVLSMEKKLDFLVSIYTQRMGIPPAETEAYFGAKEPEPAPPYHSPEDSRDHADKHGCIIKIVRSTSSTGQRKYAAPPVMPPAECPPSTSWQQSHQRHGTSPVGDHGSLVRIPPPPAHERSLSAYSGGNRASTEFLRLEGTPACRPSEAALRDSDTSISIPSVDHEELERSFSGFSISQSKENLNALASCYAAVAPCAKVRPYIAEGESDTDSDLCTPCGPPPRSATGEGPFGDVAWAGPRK
With `COC(=O)C(C)Sc1nnc(Cc2cc(=O)[nH]c(=O)[nH]2)n1-c1cccc(OC)c1` (stereo not given), the activity change, less the hit threshold is -15.6% (inactive).

On to `O=C(O)CCCn1cc(NC(=O)COc2ccc(F)cc2)cn1`, for which the activity change, less the hit threshold was -25.3% (inactive). The figure for `O=C(COc1cccc(-n2cnnn2)c1)Nc1ccc([N+](=O)[O-])cc1` is -13.3% (inactive); for `O=C(O)/C=C/c1cn(-c2ccccc2)nc1-c1ccc(-c2ccc([N+](=O)[O-])cc2)o1` it is -18% (inactive); for `Cn1c(=O)c2c(ncn2CC(=O)OCc2ccccc2)n(C)c1=O` it is -14.2% (inactive). Regarding `Cc1n[nH]c(C)c1CCNC(=O)C1CCC(=O)N(Cc2ccccc2F)C1` (stereo not given), the activity change, less the hit threshold is -14% (inactive). The value for `CCCCn1c(N)c(C(=S)NC(=O)CC(C)(C)C)c(=O)n(C)c1=O` was 9.2% (active); that for `O=C(N=C1SC2CS(=O)(=O)CC2N1c1cccc(Cl)c1Cl)C1CCCO1` (stereo not given) was -21.2% (inactive). The figure for `Cc1ccc(NC(=O)C2C3CCC(O3)C2C(=O)O)cc1C` (stereo not given) is -2.7% (inactive); for `Cc1c(C(=O)N/N=C/c2ccccn2)nnn1-c1nonc1N` it is -9.3% (inactive); for `CCOC(=O)Cc1csc(NC(=S)NC(=O)c2ccc(C)cc2)n1` it is -3.1% (inactive). The value for `COc1cccc2sc(Nc3nnc(-c4cccs4)o3)nc12` was 53.9% (active); that for `O=C(c1ccc2c(c1)N(Cc1ccccc1F)C(=O)c1ccccc1S2(=O)=O)N1CCCC1` was -23.2% (inactive); that for `COc1ccc(CN(C)C(=O)c2cccc(NS(=O)(=O)c3ccccc3)c2)cc1F` was -13.5% (inactive). On to `Cc1ccc(CNC(=O)c2ccc(CNc3c(N4CCCC4)c(=O)c3=O)cc2)cc1`, for which the activity change, less the hit threshold is -23.6% (inactive). With `O=C(CCC(=O)N1CCN(S(=O)(=O)c2ccccc2)CC1)c1cccs1`, the activity change, less the hit threshold is -13.6% (inactive). The figure for `COc1ccccc1N=Nc1ccc(O)c2ncccc12` is 15.6% (active). As to `CC(C)OC(=O)C1CC(C)(O)C(=O)C(C(=O)OC(C)C)C1c1ccc([N+](=O)[O-])cc1` (stereo not given), the activity change, less the hit threshold is -20.5% (inactive). The figure for `Cc1ccc(NC(=O)c2ccc3c(c2)CCN3S(C)(=O)=O)c(C)c1` is -23.2% (inactive); for `COc1cccc(-c2cc(C(F)(F)F)nc(N3CCCCC3)n2)c1` it is -10.8% (inactive); for `COC(=O)c1c(NC(=O)CN2CCOCC2)sc2c1CCC(C)C2` (stereo not given) it is -9.9% (inactive).

`CCCCC(CC)CNC(=O)Cn1c(=S)[nH]c2ncccc2c1=O` (stereo not given): the activity change, less the hit threshold is -9.7% (inactive). The figure for `Cc1ccc(C(=O)NNc2cc(N3CCCC3)nc(N3CCCC3)n2)cc1` is 16.1% (active). The figure for `O=C(Cn1c(=O)c2cccn2c2ccccc21)NCCc1ccc(Cl)cc1` is -34.9% (inactive).

`O=C(COc1ccccc1Cl)NC(=S)Nc1ccccc1N1CCCC1`: the activity change, less the hit threshold is -15.7% (inactive). The figure for `CSc1ccccc1-n1nnnc1SCC(=O)Nc1cc(C)ccc1C` is -20.8% (inactive); for `CS(=O)(=O)Nc1cccc(-c2cn3ccccc3n2)c1` it is -6.5% (inactive); for `COc1ccc(NC(=O)c2ccc(COCC(F)(F)C(F)F)cc2)cc1` it is -19.7% (inactive). `Cc1cccc(NC(=O)CCNC(=O)c2ccco2)c1C`: the activity change, less the hit threshold is -12.3% (inactive). The value for `COc1ccc(NC(=O)c2cn(-c3ccccc3)nc2-c2ccncc2)cc1` was -9.7% (inactive); that for `CC(C)C12CN3CC(C(C)C)(CN(C1)C31C(=O)Nc3ccccc31)C2=O` (stereo not given) was -24.3% (inactive). Take `Cc1ccc2c(c1)c1nnc(SCC(=O)Nc3ccc(N(C)C)cc3)nc1n2CC(=O)O`: the activity change, less the hit threshold was -16.6% (inactive). The value for `CC1Cc2cc(S(=O)(=O)NCc3ccccc3)ccc2N1C(=O)C1CCC1` (stereo not given) was -20.4% (inactive). Consider `CCc1nnc(NC(=O)c2cccc(S(=O)(=O)N3CCN(c4ccccc4)CC3)c2)s1`, for which the activity change, less the hit threshold is -21.2% (inactive).

As to `COc1cc(NC(=O)CSc2ncnc3sc4c(c23)CCC(C)C4)c(C(=O)O)cc1OC` (stereo not given), the activity change, less the hit threshold is 89.6% (active). For the molecule `COc1ccccc1C(=O)Nc1ccc(C(=O)N2CCCC2)cc1`, the activity change, less the hit threshold was -7.2% (inactive). `Cc1ccc(-n2c(=S)[nH]c3sc4c(c3c2=O)CCC4)cc1`: the activity change, less the hit threshold was 0.2% (active). For `Cc1ccc(OCC(=O)NC(=S)Nc2ccc(Br)cn2)cc1`, the activity change, less the hit threshold is 12.4% (active). Regarding `C=CCn1c(=S)[nH]c2scc(-c3cccs3)c2c1=O`, the activity change, less the hit threshold is 93.7% (active). The value for `COc1ccc(/C(C)=N/Nc2ccc(C(=O)O)cc2)c(OC)c1` was -18.1% (inactive); that for `Cc1c(OC(C(=O)O)c2ccccc2)ccc2c(-c3ccccc3)cc(=O)oc12` (stereo not given) was -7% (inactive); that for `O=C(CCl)NCCN1C(=O)S/C(=C\c2cccnc2)C1=O` was -19% (inactive). Consider `CCC(NS(=O)(=O)c1ccc(OC)cc1)C(=O)O` (stereo not given), for which the activity change, less the hit threshold is -16.1% (inactive).

Regarding `CCOC(=O)c1c(NS(=O)(=O)Cc2ccccc2)sc2c1CCCC2`, the activity change, less the hit threshold is 32.5% (active). The value for `CCOc1nc(-c2ccccc2)ccc1-c1noc(COC)n1` was -13.5% (inactive); that for `Cc1ccccc1C(=O)Nc1nc(=S)ss1` was 58.6% (active); that for `Cc1ccc(NC(=O)c2cc(-c3ccc4c(c3)OCO4)on2)cc1` was -8.6% (inactive). The value for `Cc1cc(S(=O)(=O)Nc2ccc(C(=O)N3CCN(C(=O)c4ccco4)CC3)cc2)ccc1F` was 3.4% (active). The figure for `CCOc1ccc(N(CC)C(=O)COc2cc(=O)n(C)c3ccccc23)cc1` is -27% (inactive); for `O=C(/C=C/c1ccccc1)Nc1ccc(S(=O)(=O)N2CCOCC2)cc1` it is -12.6% (inactive); for `Cc1cc(Cl)c(S(N)(=O)=O)cc1OCC(=O)NC1CCCCC1` it is -7.9% (inactive).

On to `CCOC(=O)C(=CNc1cc(C)nn1C(C)(C)C)C(=O)OCC`, for which the activity change, less the hit threshold is -8.9% (inactive). The value for `Cc1cccc(-n2cc(-c3ccccc3)[nH]c2=S)c1` was -16.2% (inactive).

Take `O=C(COc1ccc(Br)cc1Br)NC(=S)N1CCCc2ccccc21`: the activity change, less the hit threshold was -16.8% (inactive). Consider `O=C(NC(=S)Nc1ccc(N2CCCCC2)c(Cl)c1)c1cccs1`, for which the activity change, less the hit threshold is -0.7% (inactive). The value for `CCOc1ccc(NC(=O)CN(C)C(=O)c2c(-c3c(F)cccc3Cl)noc2C)cc1OCC` was -16.8% (inactive); that for `Cc1cccc(NC(=O)C(=O)NNC(=O)c2ccc(C(C)(C)C)cc2)c1` was 110% (active). `CN(C)c1ccc(NC(=O)CCCc2ccccc2)cc1`: the activity change, less the hit threshold was 0.2% (active).

For `C=CCn1c(SCC(=O)NCC2CCCO2)nnc1-c1ccccc1` (stereo not given), the activity change, less the hit threshold is -13% (inactive). The figure for `O=[N+]([O-])c1ccc(Cl)c(/C=N/Nc2nc(N3CCOCC3)nc(N3CCOCC3)n2)c1` is -7.2% (inactive); for `S=c1[nH]c2ccc(Cl)cc2s1` it is 101% (active). The figure for `CCCCCOc1ccc(C2C(C(C)=O)=C(C)Nc3ncnn32)cc1OC` (stereo not given) is -11.7% (inactive); for `Cc1cccc(C(=O)NC(=S)NNC(=O)c2ccc(Cl)cc2)c1` it is -29% (inactive). For the molecule `O=C(CCc1ccccc1)Nc1nnc(-c2ccccn2)o1`, the activity change, less the hit threshold was -17.4% (inactive). The value for `Cc1[nH]n(-c2ccc(F)cc2)c(=O)c1/C=N/c1sc2c(c1C#N)CCCC2` was 21.6% (active). `Cc1nnc(N2C(=O)C(=O)/C(=C(\O)c3ccc4c(c3)CC(C)O4)C2c2ccccc2)s1` (stereo not given): the activity change, less the hit threshold is -7.2% (inactive). The value for `CC1=NN(C(=O)c2cc(C)nn2C)C(O)(C(F)(F)F)C1` (stereo not given) was -11.2% (inactive); that for `CN(C)S(=O)(=O)c1cc(NC2CC(=O)N(c3ccc(F)cc3)C2=O)ccc1Cl` (stereo not given) was -7.3% (inactive).

`CC(C)(C)NC(=O)C(=O)NNC(=O)c1cccc(Br)c1`: the activity change, less the hit threshold is 16.4% (active). With `COc1cc(/C=C2/SC(=S)N(CC(=O)O)C2=O)ccc1OCC(=O)Nc1ccc(C)c(C)c1`, the activity change, less the hit threshold was -18.3% (inactive).

With `O=C(NCc1ccco1)C1CCN(C(=O)Cc2ccccc2)CC1`, the activity change, less the hit threshold is -17.3% (inactive).

For `COc1ccc(OCC(=O)NNC(=O)C(=O)Nc2ccc(C)cc2)cc1`, the activity change, less the hit threshold is -23.7% (inactive). The value for `CC(C)Cc1nnc(NC(=O)Cc2ccccc2[N+](=O)[O-])s1` was -18.1% (inactive).

With `CCCCCn1c(=S)[nH]c2ncccc2c1=O`, the activity change, less the hit threshold is 17.1% (active). With `Cc1ccc(N/C=C/C(=O)c2cccs2)cc1`, the activity change, less the hit threshold is -18% (inactive). The value for `N#Cc1ccc(-c2nc3ccc(Br)cc3c(=O)n2O)cc1` was 17.3% (active).

Turning to `O=C(CN1C(=O)NC(Cc2ccccc2)C1=O)Nc1ccccc1OC(F)F` (stereo not given), the activity change, less the hit threshold is -20.5% (inactive). The figure for `Cc1ccc(CNS(=O)(=O)c2ccc(C(F)(F)F)cc2)n1C` is -26.5% (inactive); for `Cc1cnc(NC(=O)CN2CCN(c3ccccc3F)CC2)s1` it is -16.9% (inactive). `Cc1c(C#N)c(O)[nH]c(=O)c1N=Nc1ccc(Br)cc1C(=O)O`: the activity change, less the hit threshold was -13.8% (inactive). For `COC(=O)C1=C(C)NC2=C(C(=O)CCC2)C1c1ccc(-c2ccsc2C(=O)OC)o1` (stereo not given), the activity change, less the hit threshold is 53.7% (active). For `Cc1oc2cc(O)ccc2c(=O)c1N1C(=O)c2ccccc2C1=O`, the activity change, less the hit threshold is -14.7% (inactive). The figure for `S=c1[nH]c2cc(-c3ccccc3)ccc2o1` is 86.2% (active). The value for `CCn1c(O)c(N=NC2=NC(=O)CS2)c2ccccc21` was -5.8% (inactive). Turning to `CCCCn1c(=S)[nH]c2ccccc2c1=O`, the activity change, less the hit threshold is 3.1% (active). On to `COc1ccccc1C(=O)COC(=O)c1ccc(-n2cnnn2)cc1`, for which the activity change, less the hit threshold is -14.7% (inactive).

As to `CC(C)c1ccc(NC(=O)C2CC3CCC2C3)cc1` (stereo not given), the activity change, less the hit threshold was 21.5% (active). In the case of `CN(Cc1ccccc1)C(=O)CCc1ccccc1`, the activity change, less the hit threshold was -22.5% (inactive). The figure for `Nc1cc(N)nc(SCc2cc(=O)oc3cc4c(cc23)CCC4)n1` is -20.8% (inactive). The figure for `O=C(c1cccs1)N1CCN(C23CC4CC(CC(C4)C2)C3)CC1` is -10.7% (inactive); for `COc1ccc(N2C(=O)/C(=C/c3cccs3)NC2=S)cc1` it is -15.1% (inactive); for `Cc1[nH]c(=S)c(C#N)c(C)c1Cc1ccc(Cl)cc1Cl` it is -7.1% (inactive).

As for `CCN(Cc1ccc(OC)c(F)c1)C(=O)C1CCCO1` (stereo not given), the activity change, less the hit threshold was -7.1% (inactive).

On to `Cn1c(O)c(N=NC(=S)Nc2ccccc2F)c2cc(S(=O)(=O)N3CCOCC3)ccc21`, for which the activity change, less the hit threshold was -19.7% (inactive). The figure for `Cc1cc(C(=O)NNC(=O)c2cccs2)nn1C(C)(C)C` is -14.9% (inactive); for `Nc1nc(O)c(N=Nc2ccc(S(N)(=O)=O)cc2)c(=O)[nH]1` it is -16.5% (inactive). Regarding `COC(=O)c1sccc1NS(=O)(=O)c1ccc(F)cc1F`, the activity change, less the hit threshold was -1.9% (inactive). With `CC(Sc1n[nH]c(=O)[nH]c1=O)C(=O)OCc1ccccc1` (stereo not given), the activity change, less the hit threshold is -11.2% (inactive).

Take `CCSc1nc2c(sc3ccccc32)c(=O)n1C(C)C`: the activity change, less the hit threshold was 30.9% (active). Turning to `COc1ccc2c(c1)O[C@@H](c1cccc(C(F)(F)F)c1)[C@H](OC(=O)NCCc1ccc(OC)c(OC)c1)C2=O`, the activity change, less the hit threshold was -11% (inactive).

These data come from PubChem BioAssay AID1942 (Johns Hopkins Ion Channel Center, 2009).
